Counter-ions that a name gives are not always drawn. Unmarked numbers belong to inactive results.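 Rule for the calls: active = AUC significantly below DMSO controls by Student t-fit with adjusted P under 0.01; inactive = not significantly reduced.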
Tested on: Vibrio cholerae
Test: growth AUC normalised to DMSO control (fraction of control); higher = less growth inhibition, active = hit call of the paper
Details: 20 µM
Procedure, shortened: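 Pathogens were passaged twice under anaerobic conditions, then inoculated into pre-reduced mGAM plates at a starting OD578 of 0.01, with compound at 20 μM and 1% DMSO, and sealed with breathable membranes. For Haemophilus parainfluenzae, the medium was supplemented with hemin and NAD. OD578 was read every hour for 24 h in three biological replicates. Growth-curve AUC was calculated by the trapezoidal rule up to the exponential-to-stationary transition and normalised to DMSO controls on the same plate.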

Structure (SMILES)	growth AUC normalised to DMSO control
Cc1ccc(-c2cc(C(F)(F)F)nn2-c2ccc(S(N)(=O)=O)cc2)cc1 [Celecoxib]	0.851 (active)
CCCN(CCC)C(=O)C(CCC(=O)O)NC(=O)c1ccccc1 (stereo not given) [Proglumide]	1.05
Clc1ccc(C(c2ccccc2Cl)C(Cl)Cl)cc1 (stereo not given) [Mitotane]	1.07
CCc1c(C)[nH]c2c1C(=O)C(CN1CCOCC1)CC2 (stereo not given) [Molindone hydrochloride]	1.04
OC(CCN1CCCCC1)(c1ccccc1)C1CC2C=CC1C2 (stereo not given) [Biperiden hydrochloride]	0.934
CC(COc1ccccc1)N(CCCl)Cc1ccccc1 (stereo not given) [Phenoxybenzamine hydrochloride]	1.01
Nc1ccc(/N=N/c2ccccc2)c(N)n1 [Phenazopyridine hydrochloride]	0.927
N=C(N)NS(=O)(=O)c1ccc(N)cc1 [Sulfaguanidine]	1.04
COc1ccc(/C=C/C(=O)Nc2ccccc2C(=O)O)cc1OC [Tranilast]	0.992
C=C1/C(=C\C=C2/CCC[C@]3(C)[C@@H]([C@H](C)/C=C/[C@@H](O)C4CC4)CC[C@@H]23)C[C@@H](O)C[C@@H]1O [Calcipotriene]	0.972
C[N+](C)(CCOc1ccccc1)Cc1ccccc1.O=C([O-])c1cc2ccccc2cc1O [Bephenium hydroxynaphthoate]	1.03
COc1c(N2C[C@@H]3CCCN[C@@H]3C2)c(F)cc2c(=O)c(C(=O)O)cn(C3CC3)c12 [Moxifloxacin]	0.0211 (active)
C[N+](C)(C)CCOC(N)=O [Carbachol chloride]	1.08
COCCOC(=O)C1=C(C)NC(C)=C(C(=O)OC/C=C/c2ccccc2)C1c1cccc([N+](=O)[O-])c1 (stereo not given) [Cilnidipine]	1.03
CCc1cc(C(N)=S)ccn1 [Ethionamide]	0.998
CCOC(=O)n1ccn(C)c1=S [Carbimazole]	0.981
CN(C)CCC[C@@]1(c2ccc(F)cc2)OCc2cc(C#N)ccc21 [Escitalopram oxalate]	0.976
COc1ccc2[nH]c([S+]([O-])Cc3ncc(C)c(OC)c3C)nc2n1 (stereo not given) [Tenatoprazole]	0.894
CC1CCc2cc(F)cc3c(=O)c(C(=O)O)cn1c23 (stereo not given) [Flumequine]	0.0549 (active)
CCn1cc(C(=O)O)c(=O)c2cc(F)c(N3CCNCC3)cc21 [Norfloxacin]	0.0427 (active)

Structure (SMILES)	growth AUC normalised to DMSO control
Nc1ccc(S(=O)(=O)c2ccc(N)cc2)cc1 [Dapsone]	0.988
CC(C)(C)NCC(O)COc1cccc2c1CC(O)C(O)C2 (stereo not given) [Nadolol]	1
COc1c2occc2c(OC)c2c(=O)cc(C)oc12 [Khellin]	0.983
COc1cc(C(=O)NS(=O)(=O)c2ccccc2C)ccc1Cc1cn(C)c2ccc(NC(=O)OC3CCCC3)cc12 [Zafirlukast]	0.966
NS(=O)(=O)c1cc2c(cc1Cl)NCNS2(=O)=O [Hydrochlorothiazide]	1.05
CC(=O)O[C@H]1C[C@@H]2CC[C@@H]3[C@H](CC[C@@]4(C)[C@H]3C[C@H]([N+]3(C)CCCCC3)[C@@H]4OC(C)=O)[C@@]2(C)C[C@@H]1N1CCCCC1 [Vecuronium bromide]	1.01
CC(=O)OCC(=O)[C@@]1(O)CC[C@H]2[C@@H]3CCC4=CC(=O)CC[C@]4(C)[C@@]3(F)[C@@H](O)C[C@@]21C [Fludrocortisone acetate]	1
CC1(C)S[C@@H]2[C@H](NC(=O)[C@H](NC(=O)N3CCNC3=O)c3ccccc3)C(=O)N2[C@H]1C(=O)O [Azlocillin sodium salt]	0.78 (active)
C[C@@](Cc1ccc(O)c(O)c1)(NN)C(=O)O [Carbidopa]	0.996
C[C@H]1O[C@H](O[C@H]2[C@H](O)[C@@H](O)[C@@H](O[C@@H]([C@H](O)[C@@H](O)C=O)[C@H](O)CO)O[C@@H]2CO)[C@H](O)[C@@H](O)[C@@H]1N[C@H]1C=C(CO)[C@@H](O)[C@H](O)[C@H]1O [Acarbose]	0.999
O=C(O)CCC(=O)c1ccc(-c2ccccc2)cc1 [Fenbufen]	0.87
CN1CCC[C@@H]1CCO[C@](C)(c1ccccc1)c1ccc(Cl)cc1 [Clemastine fumarate]	0.926
CN(C)CCOC(C)(c1ccccc1)c1ccccn1 (stereo not given) [Doxylamine succinate]	1
CC(=O)N(O)CCCCCNC(=O)CCC(=O)N(O)CCCCCNC(=O)CCC(=O)N(O)CCCCCN [Deferoxamine mesylate]	1.03
C[C@]12CCC(=O)C=C1CC[C@@H]1[C@@H]2[C@@H](O)C[C@@]2(C)[C@H]1CC[C@]2(O)C(=O)CO [Hydrocortisone]	0.97
CN(C)CC/C=C1\c2ccccc2CSc2ccccc21 [Dosulepin hydrochloride]	0.952
CN1CCN(CCCN2c3ccccc3Sc3ccc(S(=O)(=O)N(C)C)cc32)CC1 [Thioproperazine dimesylate]	0.968
CO[C@H]1C[C@H](O[C@H]2[C@H](C)[C@@H](O[C@@H]3O[C@H](C)C[C@H](N(C)C)[C@H]3OC(C)=O)[C@@H](C)C[C@@]3(CO3)C(=O)[C@H](C)[C@@H](OC(C)=O)[C@@H](C)[C@@H](C)OC(=O)[C@@H]2C)O[C@@H](C)[C@@H]1OC(C)=O [Troleandomycin]	0.882
Cc1cnc(C(=O)O)c[n+]1[O-] [Acipimox]	0.982
COc1ccc(-c2cc(=O)c3c(O)cc(O[C@@H]4O[C@H](CO[C@@H]5O[C@@H](C)[C@H](O)[C@@H](O)[C@H]5O)[C@@H](O)[C@H](O)[C@H]4O)cc3o2)cc1O [Diosmin]	0.971
